# The panel holds about 83,000 compounds, 20% with a hit somewhere; the sample as a whole holds those more often.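 Testing used 96-well plates and a 48-hour single-concentration exposure. Example: -40 means 40% of the starting cells died.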 Activity calls are given as the source filed them. The calls were made as follows: active = growth percent below 10; inactive = the rest.
# Test system: RPMI-8226 leukemia
# Assay: NCI-60 one-dose screen, 48 h (100 = growth as untreated, 0 = no growth, -100 = all killed)
# Details: 10 µM unless noted
row,Structure (SMILES),growth
1,Cc1c(C)c2c(c(C)c1NC(=O)CCCCCCC(=O)O)CCC(C)(CCCC(C)CCCC(C)CCCC(C)C)O2 (configuration not stated),69% (inactive)
2,Cc1ccc(Cc2cnc(NC(=O)/C=C/c3cccc(C)c3)s2)cc1,3.37% (active)
3,CC1(C)[C@@H](O)CC[C@]2(C)[C@H]3CC[C@@H]4[C@H]5[C@H](C(=O)/C=C/c6ccc(C(F)(F)F)cc6)CC[C@]5(CO)CC[C@@]4(C)[C@]3(C)CC[C@@H]12,28.2% (inactive)
4,COc1cc2ncnc(Nc3ccc(OCc4cccc(F)c4)c(Cl)c3)c2cc1NC(=O)C1CCCC1,89.9% (inactive)
5,C=C(C)[C@@H]1CC[C@]2(c3nnc(-c4ccncc4)o3)CC[C@]3(C)[C@H](CC[C@@H]4[C@@]5(C)CCC(=O)NC(C)(C)[C@@H]5CC[C@]43C)[C@@H]12,81.4% (inactive)
6,CCc1cccc(CC)c1NC(=O)c1sc2nc3c(cc2c1N)CCCC3,85.8% (inactive)
7,CCc1ccccc1NC(=O)c1sc2nc3c(cc2c1N)CCCC3,46.1% (inactive)
8,O=Cc1nc2ccccc2[nH]1,96.9% (inactive)
9,C[C@@H]1CCCCCCCCC[C@H](O)C(=O)C[C@@H](SC[C@@H](O)C(=O)O)C(=O)O1,-2.38% (active)
10,C=C(C)[C@@H]1CC[C@]2(C(=O)N3CCN(CC)CC3)CC[C@]3(C)[C@H](CC[C@@H]4[C@@](C)(CCC(=O)N5CCN(CC)CC5)[C@H](C(=C)C)CC[C@]43C)[C@@H]12,22.3% (inactive)
11,Brc1ccc(Cn2nnnc2-c2ccn(-c3ccccc3)n2)cc1,59.2% (inactive)
12,CCCCN1CCCCn2c1nc1c2c(=O)n(C)c(=O)n1C,103% (inactive)
13,CCCCC[C@H]1CC=C2C(=O)C=C[C@@H]2CC=CCCCC(=O)O[C@@H](CCCCC)CC=C2C(=O)C=C[C@@H]2CC=CCCCC(=O)O[C@@H](CCCCC)CC=C2C(=O)C=C[C@@H]2CC=CCCCC(=O)O1,-9.62% [8.75 µM] (active)
14,CC(C)=CCC[C@](C)(O)[C@H]1CC[C@]2(C)[C@@H]1CC[C@@H]1[C@@]3(C)C/C(=C/c4cccc([N+](=O)[O-])c4)C(=O)C(C)(C)[C@@H]3CC[C@]12C,59.9% (inactive)
15,Cn1cc(-c2csc(-c3cn(CCNC(=O)OC(C)(C)C)c4ccc(F)cc34)n2)c2cccnc21,34.4% (inactive)
16,CN1CCN(CCOc2ccc(-c3cnc4c(-c5ccccc5F)cnn4c3)cc2)CC1,-9.99% (active)
17,Cc1cc(N2CCCCC2)nc(N(CCCNc2ccnc3cc(Cl)ccc23)Cc2ccco2)n1,-35.3% (active)
18,Brc1ccc2c(c1)c(-c1nc(-c3c[nH]c4ncccc34)cs1)cn2CCCN1CCCCC1,-47.9% (active)
19,NC1=C(C/C(N)=N\O)C(c2ccccc2Cl)c2c(ccc3ccccc23)O1 (configuration not stated),81.9% (inactive)
20,O=C1Nc2ccccc2/C1=C/c1cn(CCCn2c3ccccc3c(=O)c3ccccc32)c2ccccc12,90% (inactive)
21,COC(=O)[C@]12CC[C@@H](C)[C@H](C)[C@@H]1C1=CC[C@@H]3[C@@]4(C)C(c5ncon5)=C[C@@](C)(CO)C4=CC[C@@]3(C)[C@]1(C)CC2,-32.4% (active)
22,c1ccc(CN2C(c3ccccc3)=Nc3ccccc3C2c2c[nH]c3ccccc23)cc1 (configuration not stated),4.99% (active)
23,CC1(C)NCCC[C@]2(C)[C@H]3CC[C@@H]4[C@H]5[C@H](C(=O)/C=C/c6ccccn6)CC[C@]5(CO)CC[C@@]4(C)[C@]3(C)CC[C@@H]12,-13.1% (active)
24,Cc1cccc(C)c1NCc1nc(-c2ccccc2)n[nH]1,108% (inactive)
25,COc1cccc(-c2nn(-c3ccccc3)cc2-c2ccnc(NCCNS(=O)(=O)c3cccc(F)c3)c2)c1,23.7% (inactive)
26,N#C/C(=C\c1ccc(-c2ccc(Cl)cc2)o1)c1nc(-c2ccco2)cs1,64.7% (inactive)
27,COc1cc(-c2cc3cc(O)ccc3oc2=O)cc(OC)c1OC,91.7% (inactive)

# From PubChem BioAssay (NCI)
